The values below come from PubChem BioAssay (NCI).

Holding throughout (assay): NCI-60 one-dose screen, 48 h (100 = growth as untreated, 0 = no growth, -100 = all killed)
Holding throughout (conditions): 10 µM

For test [1], the system named is SR leukemia.
Test [2] relates to RPMI-8226 leukemia.
Test [3] deals with OVCAR-8 ovarian.
Test [4] relates to OVCAR-5 ovarian.
Test [5] relates to OVCAR-4 ovarian.
The test system of test [6] is SK-OV-3 ovarian.
The subject of test [7] is IGROV1 ovarian.
The test system of test [8] is OVCAR-3 ovarian.
In test [9] the test system is HS 578T breast.
The test system of test [10] is NCI/ADR-RES ovarian.
The subject of test [11] is T-47D breast.
In test [12] the test system is BT-549 breast.
Test [13] deals with MDA-MB-435 melanoma.
Test [14] deals with SW-620 colon.
In test [15] the test system is MCF7 breast.
Test [16] deals with HCT-116 colon.
The test system of test [17] is HCC-2998 colon.
The test system of test [18] is KM12 colon.
The test system of test [19] is MDA-MB-468 breast.

Compounds without any hit were thinned out: in the full panel of roughly 83,000, 20% have a hit.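 Testing used 96-well plates and a 48-hour single-concentration exposure. Example: -40 means 40% of the starting cells died.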 A number with no mark means an inactive call. The source made the active and inactive calls. Rule for the calls: active = growth percent below 10; inactive = the rest.

In the case of `CCOC(=O)c1c(CSc2ccccc2)n(C)c2cc(CN(C)C)c(O)c(CN(C)C)c12`, the growth was 21.4% in [1]; 28.5% in [2]; 30.4% in [3]; 63.4% in test [4]; 36.5% in test [5]; 87% in test [6]. In addition, the growth was 25.4% in test [7]; 13.8% in [8]; 44.3% in test [9]; 76.4% in test [10]; 50.2% in test [11]; 63.7% in test [12]. For the same compound, the growth is 54% in test [13]; 23.1% in [14]; 3.06% (active) in [15]; 10.9% in [16]; 12.1% in test [17]; 40.4% in test [18]. In addition, the growth in test [19] is -4.94% (active).
Take `O=C1c2ccccc2C(=O)c2c1c(C(=O)c1ccc(Cl)cc1)n1c2ccc2c3ccccc3ccc21`: the growth in test [1] is 104%; in test [2], 101%; in [3], 103%; in test [4], 115%; in test [5], 107%; in test [6] it was 95%. Further, the growth in test [7] was 105%; in test [8], 109%; in [9], 93.2%; in [10] it was 103%; in test [11], 104%; in [12], 119%. Moreover, the growth in [13] was 114%; in test [14] it was 101%; in [15], 93%; in [16], 104%; in test [17], 116%; in test [18] it was 103%. In [19], the growth was 112%.
Consider `CCOc1ccc(/C=N/NC(=O)Cn2nc(Cc3ccc([N+](=O)[O-])cc3)c3onc(C)c3c2=O)cc1`, for which the growth was 62.7% in [1]; 68.9% in [2]; -16.5% (active) in test [3]; 43.8% in test [4]; -34.8% (active) in [5]; 91.3% in [6]. For the same compound, the growth is 27.6% in [7]; -37.5% (active) in test [8]; -7.55% (active) in [9]; 19.4% in test [10]; 8.58% (active) in [11]; 55.2% in test [12]. Also, the growth in [13] is 49.7%; in test [14] it was 15.2%; in [15] it was 9.23% (active); in [16], -26% (active); in [17] it was 29%; in test [18] it was 51.3%. In [19], the growth is -30.7% (active).
As for `O=C(CSc1nnc(-c2c[nH]c3ccccc23)n1-c1ccccc1)c1ccccc1`, the growth in [1] was 81.6%; in test [2], 81.3%; in test [3] it was 14.7%; in [4], 88.6%; in [5], -2.47% (active); in test [6], 85.6%. Also, the growth in [7] is 55.1%; in test [8], 60.8%; in test [9] it was 24.1%; in [10], 14.8%; in [11], 83.5%; in [12], 62.2%. In addition, the growth in test [13] was 87.2%; in [14], 76.1%; in test [15] it was 36.2%; in test [16], 38%; in [17], 83.1%; in test [18], 69.5%. In addition, the growth in test [19] was 77.2%.
Consider `Cc1ccc(/C=C/C(=O)c2ccc(S(=O)(=O)NCCNc3nc(Nc4ccc(F)cc4)nc(N(C)C)n3)cc2)cc1`, for which the growth in test [1] is 1.14% (active); in test [2], 4.72% (active); in [3] it was 3.72% (active); in [4] it was 39.2%; in test [5], 21.8%; in test [6], 94.7%. Besides, the growth in [7] was 52.1%; in [8], -55.9% (active); in [9], 68.8%; in [10], 14.7%; in test [11] it was 24.8%; in test [12] it was 64.6%. Also, the growth in test [13] was -23% (active); in test [14], -8.7% (active); in test [15], -55.8% (active); in test [16], -51.7% (active); in test [17] it was -11.9% (active); in test [18] it was -53.8% (active). Further, the growth in test [19] was -2.81% (active).
With `CCCCSc1nc(Nc2ccc(/C(C)=N/NC(N)=S)cc2)c(C#N)c(-c2ccc(OC)cc2)n1`, the growth is 40.2% in test [1]; 67.8% in [2]; 11.8% in test [3]; 130% in test [4]; -43.9% (active) in [5]; 94.9% in [6]. Further, the growth was 68.4% in [7]; -27.2% (active) in test [8]; 20.3% in test [9]; 25.8% in [10]; 67.2% in test [11]; 42.9% in test [12]. Besides, the growth is 59.3% in test [13]; 97.2% in [14]; 49.2% in test [15]; 38.2% in test [16]; 94.5% in test [17]; 79.3% in test [18]. In test [19], the growth was 87.7%.
With `COc1ccc(C2NC(=S)NC(C)=C2C(=O)OC(C)C)cc1OC` (configuration not stated), the growth was 101% in [1]; 104% in test [2]; 106% in test [3]; 105% in test [4]; 99.3% in [5]; 135% in [6]. Besides, the growth was 109% in [7]; 113% in test [8]; 89.8% in [9]; 102% in test [10]; 91.1% in [11]; 103% in [12]. In addition, the growth was 104% in test [13]; 103% in test [14]; 108% in test [15]; 99.3% in test [16]; 114% in test [17]; 103% in test [18]. In addition, the growth in test [19] is 98.9%.
`COc1ccc(Nc2nc(N)n(Cc3cccc(Br)c3)n2)cc1`: the growth in test [1] was 12.6%; in test [2], 8.38% (active); in test [3] it was 26.2%; in test [4], 21.7%; in test [5] it was 7.22% (active); in [6], 22.8%. Also, the growth in test [7] was 12%; in [8], 19.6%; in test [9], -12.3% (active); in [10], 2.23% (active); in test [11], 13.4%; in [12], -8.47% (active). Besides, the growth was -18.2% (active) in [13]; 18.3% in test [14]; 1.86% (active) in [15]; 12% in test [16]; -13.1% (active) in test [17]; 1.74% (active) in test [18]. In addition, the growth in test [19] is -12.3% (active).
